This is an account of results in PubChem BioAssay (NCATS).

Records with an inconclusive call do not appear. A number with no mark means an inactive call. Active and inactive are the calls of the source. Calls follow the shape of the dose curve; as a rule, active = well fitted curve in the direction sought with a large enough effect; inconclusive = small, poorly fitted or top-dose-only effect, or another doubt; inactive = no such curve, though single readings can be large; an effect the other way counts as inactive or inconclusive.

The target in experiment [1] is Rap guanine nucleotide exchange factor 3 (Homo sapiens) (UniProt O95398). Nature of the experiment: Confirmatory qHTS for antagonist of cAMP-regulated guanine nucleotide exchange factor 3 (EPAC1) (AID 1645880). Also: nearly all actives have a fitted effect of over 55% in size. Also: potency is read from the fitted curve at half-maximal effect. A digest of the protocol: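 Released BODIPY-GDP fluoresces less than Rap1-bound BODIPY-GDP; the signal is followed at 480/540 nm at 5-min intervals over 30 min, after 5 min at room temperature. Reactions contain 100 nM EPAC1, 250 nM RAP1B-BODIPY-GDP and 50 uM GDP; results are normalized to ATA and DMSO.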
On the technique in general: In qHTS, concentration-response curves come from the screen itself.

Experiment [2] has the same target. Kind of experiment: Confirmatory qHTS for agonist of cAMP-regulated guanine nucleotide exchange factor 3 (EPAC1) (AID 1645881). Also: nearly all actives have a fitted effect of over 75% in size. Also: potency is read from the fitted curve at half-maximal effect.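 As to activation: EPAC1 catalysed release of BODIPY-GDP from Rap1B seen as fluorescence loss; 100% = effect of cAMP agonist control.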
Experiment [3] addresses Rap guanine nucleotide exchange factor 4 (Homo sapiens) (UniProt Q8WZA2). Nature of the experiment: Confirmatory qHTS for agonist of cAMP-regulated guanine nucleotide exchange factor 4 (EPAC2) (AID 1645884).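 Also: nucleotide exchange releases bodipy-GDP from Rap1 and this lowers its fluorescence; nearly all actives have a fitted effect of over 65% in size.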 Also: potency is read from the fitted curve at half-maximal effect. As to activation: % is scaled to controls: 0 for no effect and ±100 for the full control effect.
Experiment [4] shares this target. Kind of experiment: Confirmatory qHTS for antagonist of cAMP-regulated guanine nucleotide exchange factor 4 (EPAC2) (AID 1645885). Also: nearly all actives have a fitted effect of over 25% in size. Also: potency is read from the fitted curve at half-maximal effect. As to activity change, negative = inhibition: % is scaled to controls: 0 for no effect and ±100 for the full control effect.
Experiment [5] has as its target Rap guanine nucleotide exchange factor 3 (Homo sapiens) (UniProt O95398). Kind of experiment: Counterscreen qHTS for antagonist of cAMP-regulated guanine nucleotide exchange factor 3 (EPAC1) (AID 1645888). Also: % of control where 0% means no effect. Summed up: (§1)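 Rap1B-BODIPY-GDP 250 nM + GDP 50 uM; cpds 7-pt, final 9.74 nM–152 uM (activator mode) or from 7.32 nM upwards (inhibitor mode); RT; FI 480/540 nm at 5 and 30 min, then ± cAMP, reread.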
Background: Counterscreens check selectivity or assay interference.

Experiment [6] has the same target. Kind of experiment: Counterscreen qHTS for agonist of cAMP-regulated guanine nucleotide exchange factor 3 (EPAC1) (AID 1645889). Also: % of control where 0% means no effect; nearly all actives have a fitted effect of over 40% in size. A digest of the protocol:
as §1

Sequence of Rap guanine nucleotide exchange factor 3 (Homo sapiens) (O95398 whole entry, looked up): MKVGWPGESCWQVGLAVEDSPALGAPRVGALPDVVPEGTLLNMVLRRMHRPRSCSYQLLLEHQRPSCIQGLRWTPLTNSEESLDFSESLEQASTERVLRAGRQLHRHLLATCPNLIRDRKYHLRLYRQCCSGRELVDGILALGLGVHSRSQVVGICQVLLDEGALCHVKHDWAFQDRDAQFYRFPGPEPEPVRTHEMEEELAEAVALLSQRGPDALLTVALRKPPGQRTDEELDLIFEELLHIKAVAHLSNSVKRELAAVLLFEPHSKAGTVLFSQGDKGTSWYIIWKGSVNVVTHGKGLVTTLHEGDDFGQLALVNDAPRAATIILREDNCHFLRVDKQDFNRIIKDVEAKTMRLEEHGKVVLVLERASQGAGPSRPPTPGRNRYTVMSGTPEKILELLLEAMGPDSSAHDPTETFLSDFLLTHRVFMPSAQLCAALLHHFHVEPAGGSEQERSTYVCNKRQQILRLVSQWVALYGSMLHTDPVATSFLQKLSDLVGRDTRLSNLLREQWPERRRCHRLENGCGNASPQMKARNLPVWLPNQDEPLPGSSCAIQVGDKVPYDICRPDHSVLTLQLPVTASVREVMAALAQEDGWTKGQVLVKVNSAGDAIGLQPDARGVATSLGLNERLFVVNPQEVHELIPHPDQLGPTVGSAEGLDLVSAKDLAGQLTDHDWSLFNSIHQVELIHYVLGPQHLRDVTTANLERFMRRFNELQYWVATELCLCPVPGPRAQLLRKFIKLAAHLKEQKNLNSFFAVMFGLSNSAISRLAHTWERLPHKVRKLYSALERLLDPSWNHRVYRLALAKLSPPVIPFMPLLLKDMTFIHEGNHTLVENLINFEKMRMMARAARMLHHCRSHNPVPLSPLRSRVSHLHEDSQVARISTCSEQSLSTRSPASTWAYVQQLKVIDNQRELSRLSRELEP
Sequence of Rap guanine nucleotide exchange factor 4 (Homo sapiens) (Q8WZA2 whole entry, looked up): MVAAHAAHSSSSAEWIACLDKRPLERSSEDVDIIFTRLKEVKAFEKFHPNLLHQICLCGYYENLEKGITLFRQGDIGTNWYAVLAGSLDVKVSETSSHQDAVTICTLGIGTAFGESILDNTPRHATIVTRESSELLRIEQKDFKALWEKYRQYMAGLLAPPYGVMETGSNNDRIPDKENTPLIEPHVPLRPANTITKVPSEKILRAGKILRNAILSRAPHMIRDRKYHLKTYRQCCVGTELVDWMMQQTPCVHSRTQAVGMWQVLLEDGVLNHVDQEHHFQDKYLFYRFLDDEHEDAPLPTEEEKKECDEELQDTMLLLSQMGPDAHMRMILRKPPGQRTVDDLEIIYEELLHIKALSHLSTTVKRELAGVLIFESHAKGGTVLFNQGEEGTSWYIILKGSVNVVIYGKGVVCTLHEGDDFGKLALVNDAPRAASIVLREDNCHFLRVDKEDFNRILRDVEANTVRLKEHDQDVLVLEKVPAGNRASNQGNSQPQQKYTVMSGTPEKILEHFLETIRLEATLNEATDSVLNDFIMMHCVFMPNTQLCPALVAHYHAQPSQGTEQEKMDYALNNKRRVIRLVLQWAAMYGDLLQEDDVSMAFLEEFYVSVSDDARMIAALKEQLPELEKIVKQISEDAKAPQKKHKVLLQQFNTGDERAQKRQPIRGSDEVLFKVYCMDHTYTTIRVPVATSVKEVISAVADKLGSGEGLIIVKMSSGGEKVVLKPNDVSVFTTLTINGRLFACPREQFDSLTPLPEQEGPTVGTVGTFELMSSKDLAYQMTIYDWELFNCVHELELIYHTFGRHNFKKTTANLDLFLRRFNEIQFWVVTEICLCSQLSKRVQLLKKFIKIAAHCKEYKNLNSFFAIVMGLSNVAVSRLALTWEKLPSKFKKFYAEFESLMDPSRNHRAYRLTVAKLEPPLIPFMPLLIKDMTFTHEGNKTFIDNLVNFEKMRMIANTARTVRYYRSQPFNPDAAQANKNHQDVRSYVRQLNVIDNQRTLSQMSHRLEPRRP

Take `CCN(CC(=O)Nc1ccc(NC(C)=O)cc1)CC(=O)Nc1ccc(F)c(Cl)c1`: the Potency result in experiment [1], in experiment [2] and in experiment [4] was “inactive” in each case. For the same compound, the activation in experiment [3] was 5.14% [at 17.1 µM, percent relative to cAMP agonist control]. The activity change, negative = inhibition in experiment [5] is 3.51% [at 30.8 µM].

Consider `COc1ccc(C(=O)Nc2cc(OC)c(Cl)cc2OC)cc1`, for which the Potency entry in experiment [1], in experiment [2] and in experiment [4] was “inactive” each time. Besides, the activation in experiment [3] is 4.3% [at 17.1 µM, percent relative to cAMP agonist control]; in experiment [6], 10.3% [at 30.8 µM]. Moreover, the activity change, negative = inhibition in experiment [5] was -12.1% [at 30.8 µM].

`CC1Cc2nc(SCC(=O)NCc3ccccc3)n(Cc3ccccc3)c(=O)c2S1` (stereo unspecified): the Potency entry in experiment [1], in experiment [2] and in experiment [4] was “inactive” in each case. Further, the activation in experiment [3] is 2.68% [at 17.1 µM, percent relative to cAMP agonist control]; in experiment [6], 14% [at 30.8 µM]. Moreover, the activity change, negative = inhibition in experiment [5] was 0.448% [at 30.8 µM].

On to `Cn1c(=O)c2c(-c3ccccc3Br)n(CCc3ccccc3)cc2n(C)c1=O`, for which the Potency result in experiment [1], in experiment [2], in experiment [3] and in experiment [5] was “inactive” throughout. For the same compound, the outcome in experiment [4] is “inactive [at 12.7 µM]”.

Turning to `CCc1ccccc1C1=CC(=O)C[C@H](c2ccc(OC)cc2)C1`, the Potency entry in experiment [1], in experiment [2], in experiment [3], in experiment [4] and in experiment [5] was “inactive” throughout.

For the compound `CCOC(=O)CSc1nc(C)c2cc(C)c(C)cc2n1`, the Potency result in experiment [1], in experiment [2], in experiment [3], in experiment [4] and in experiment [5] was “inactive” each time.

Turning to `O=C(O)c1ccccc1N/N=C/C1=C(N2CCOCC2)C(=C\c2ccccc2)/CC1`, in experiment [1], the Potency was 67.5 µM (active). Moreover, the Potency result in experiment [2], in experiment [3], in experiment [4] and in experiment [5] was “inactive” throughout.

`CCC(Oc1ccccc1)C(=O)Nc1cc(Cl)ccc1-n1cncn1` (stereo unspecified): the Potency entry in experiment [1], in experiment [2], in experiment [3], in experiment [5] and in experiment [6] was “inactive” each time. The Potency in experiment [4] is 47.8 µM (active).

As for `Cc1nn(CCc2nn[nH]n2)c2nc(-c3ccc(C4CCCCC4)cc3)cc(C(F)(F)F)c12`, the Potency in experiment [1] was 21.3 µM (active). Besides, the Potency entry in experiment [2], in experiment [3], in experiment [4], in experiment [5] and in experiment [6] was “inactive” in each case.

As to `O=C(O)CN1C(=O)/C(=C\c2cc(Br)ccc2OCc2ccccc2F)SC1=S`, in experiment [1], the Potency was 35.5 µM (active). The Potency result in experiment [2] and in experiment [4] was “inactive” in each case. Besides, the activation in experiment [3] was 4.56% [at 17.1 µM, percent relative to cAMP agonist control]. Further, the activity change, negative = inhibition in experiment [5] was 18.9% [at 30.8 µM].

With `Nc1ccc2c3c(cccc13)-c1ccccc1-2`, the Potency result in experiment [1], in experiment [4] and in experiment [5] was “inactive” each time. Moreover, the Potency in experiment [2] and in experiment [3] was 100 µM (active) each time.

With `O=c1c(Cl)c(Cl)cnn1Cc1nnc(-c2ccccc2Br)o1`, the Potency in experiment [1] is 42.6 µM (active). The Potency entry in experiment [2], in experiment [3], in experiment [4] and in experiment [5] was “inactive” each time.

As for `CN(c1ncnc2onc(-c3cccc(Cl)c3)c12)C1CCCCC1`, the Potency entry in experiment [1], in experiment [2], in experiment [3] and in experiment [5] was “inactive” in each case. In addition, the outcome in experiment [4] was “inactive [at 12.7 µM]”.

Regarding `Cc1c(Br)c(=O)oc2c(Br)c(O)c(O)cc12`, the Potency in experiment [1] was 3.16 µM (active). Besides, the Potency entry in experiment [2] and in experiment [4] was “inactive” in each case. The activation in experiment [3] was 9.71% [at 17.1 µM, percent relative to cAMP agonist control]. The activity change, negative = inhibition in experiment [5] was 21.7% [at 30.8 µM].

With `Cc1ccc(-c2nc3ccc(Br)cn3c2Cc2ccccc2C(F)(F)F)cc1`, the results for the Potency in experiment [1] and in experiment [4] were 84.9 µM (active) and 47.8 µM (active), respectively. The Potency result in experiment [2], in experiment [3], in experiment [5] and in experiment [6] was “inactive” in each case.

Turning to `COC1C(CO)OC(n2c3c(Cl)cccc3c3c4c(c5c6cccc(Cl)c6[nH]c5c32)C(=O)NC4=O)C(O)C1O` (stereo unspecified), the Potency entry in experiment [1], in experiment [2], in experiment [3], in experiment [4] and in experiment [5] was “inactive” in each case.

`O=C(O)c1ccc(C=C(c2nc3ccccc3s2)c2nc3ccccc3s2)cc1`: in experiment [1], the Potency was 42.6 µM (active). Also, the Potency entry in experiment [2], in experiment [3], in experiment [4] and in experiment [5] was “inactive” each time.

On to `COC(=O)c1cc2occc2n1Cc1ccc(F)cc1Cl`, for which the Potency result in experiment [1], in experiment [2], in experiment [3], in experiment [4], in experiment [5] and in experiment [6] was “inactive” throughout.

With `COc1ccc(N(Cc2cccs2)C(=O)c2ccco2)cc1`, the Potency result in experiment [1], in experiment [2], in experiment [3] and in experiment [5] was “inactive” throughout. For the same compound, in experiment [4], the outcome is “inactive [at 12.7 µM]”.

For `COc1ccc(S(=O)(=O)N2CCCCCC2)cc1C(=O)N1CCCC(C(F)(F)F)C1` (stereo unspecified), the Potency entry in experiment [1], in experiment [2] and in experiment [4] was “inactive” throughout. Also, the activation in experiment [3] is 2.27% [at 17.1 µM, percent relative to cAMP agonist control]. For the same compound, in experiment [5], the activity change, negative = inhibition was -17.4% [at 30.8 µM].

Take `COc1ccc(-c2cc(OC(=O)c3ccc(Cl)cc3)c3c(C)oc(C)c3c(=O)c2)cc1`: in experiment [1], the Potency was 75.7 µM (active). The Potency result in experiment [2], in experiment [3], in experiment [4] and in experiment [5] was “inactive” in each case.

On to `COc1ccc(S(=O)(=O)N2CCC[C@H]2C(=O)N2CCC[C@H]2C(=O)N[C@@H](C)c2ccccc2)cc1C`, for which the Potency result in experiment [1], in experiment [2] and in experiment [4] was “inactive” throughout. Besides, the activation in experiment [3] is 1.42% [at 17.1 µM, percent relative to cAMP agonist control]. In addition, the activity change, negative = inhibition in experiment [5] was 6.49% [at 30.8 µM].
